Bioassay records (PubChem)
Most compounds without a hit are left out; they make up all but 31% or so of the library.
CYP2C19 activ = human CYP2C19 activators, primary screen, biochemical, luminescence; recombinant CYP2C19, luciferin-H EGE luminescence; stronger effect = higher value; 0 = fully inhibited enzyme, 1 = untreated enzyme; activation factor at 5 µM; 96,000 tested, under 10 active; AID 1025, 2008;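 active = activation factor of at least 2 at 5 µM in the primary screen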;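 also: 0 = wells with 2.5 mM tranylcypromine and 1 = vehicle-only wells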
Target sequence (P33261 whole entry, looked up): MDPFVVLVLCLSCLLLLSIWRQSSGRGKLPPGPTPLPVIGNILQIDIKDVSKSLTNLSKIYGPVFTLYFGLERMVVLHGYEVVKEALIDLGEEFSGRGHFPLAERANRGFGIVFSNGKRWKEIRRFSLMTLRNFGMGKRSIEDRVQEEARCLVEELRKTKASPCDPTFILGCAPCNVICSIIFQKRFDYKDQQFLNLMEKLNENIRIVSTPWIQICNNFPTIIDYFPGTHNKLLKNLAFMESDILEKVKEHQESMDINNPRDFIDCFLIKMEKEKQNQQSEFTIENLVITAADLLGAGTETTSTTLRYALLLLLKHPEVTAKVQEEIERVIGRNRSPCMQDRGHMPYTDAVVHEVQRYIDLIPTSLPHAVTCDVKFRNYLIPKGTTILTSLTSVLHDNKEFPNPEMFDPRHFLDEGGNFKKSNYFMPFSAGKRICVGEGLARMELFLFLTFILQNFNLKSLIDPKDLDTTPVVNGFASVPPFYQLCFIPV
CYP2C9 inh = blockers of cytochrome P450 2C9 activity – biochemical, luminescence, ADME assay, primary screen. AID 777, 2007. CYP2C9 Supersomes, luciferin-H conversion. hit rate 20% among 96,000. inhibition, % at 5 µM. P11712;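 active = blocking of liver enzyme CYP2C9 beyond about 50% at 5 µM, limit read from the data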
CYP2C9 activ = human CYP2C9 activators, primary screen, biochemical, luminescence; Cytochrome P450 2C9 (Homo sapiens), P11712; recombinant CYP2C9, luciferin-H conversion; stronger effect = higher value; factor 1 = untreated enzyme, 0 = blocked; activation factor at 5 µM; hit rate 1.4% among 96,000; AID 1024, 2008;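 active = activation factor of 2 or more for CYP2C9 at a 5 µM dose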;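 also: 0 = sulfaphenazole-blocked wells and 1 = vehicle-only wells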
CYP2C19 inhib = blockers of cytochrome P450 2C19 activity – biochemical, luminescence, ADME assay, primary screen | P33261 | CYP2C19 Supersomes, luciferin-H EGE luminescence, 30 min | inhibition, % at 5 µM | hit rate 21% among 96,000 | AID 778, 2007;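 active = CYP2C19 inhibition above a set limit at 5 µM in the primary screen, cut at about 50% in these data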;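 also: plate controls were negative control wells for no effect and 2.5 mM tranylcypromine positive control for full effect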
* = called active by the depositor.

SMILES	CYP2C19 activ	CYP2C9 inh	CYP2C9 activ	CYP2C19 inhib
COc1cccc(N2CCN(C(=O)c3cccnc3)CC2)c1	0.3	12.4	0.9	70.9*
CS(=O)(=O)N(CC(=O)NCCC1=CCCCC1)C1CCCCC1	0.3	68.7*	0.3	71.0*
CCCCn1c(-c2ccccc2)nc2c(=O)n(C)c(=O)[nH]c21	1	66.7*	0.3	-0.6
Clc1ccc(/C=C/c2nc3ccccc3[nH]2)cc1	0.6	15.2	0.8	35.7
Cc1cccc(NS(=O)(=O)c2cccc3cccnc23)n1	0.9	-151.8	2.5*	5.0
COc1ccc(CNC(=O)c2cnccn2)cc1	0.4	-29.9	1.3	57.9*
COC(=O)C1Sc2[nH]c(=O)sc2C(c2ccc(Cl)cc2)C1C(=O)OC (stereo not given)	0.3	93.3*	0.1	74.7*
CCOC(=O)CSc1n[nH]c(NC(=O)c2cccc(C(F)(F)F)c2)n1	0.6	37.9	0.6	41.3
O=[N+]([O-])c1cc(S(=O)(=O)N2CCCC2)ccc1N/N=C/c1cccs1	0.9	10.6	0.9	11.4
CC(=O)Nc1ccc(S(=O)(=O)Nc2nnc(C(C)C)s2)cc1	1.3	60.4*	0.4	-25.5
O=C(CSc1nccn1-c1ccccc1)NCc1ccc2c(c1)OCO2	0	98.5*	0	99.7*
Fc1ccccc1Cc1nnc2n1N=C(c1ccc(Cl)cc1)CS2	0.7	56.1*	0.4	33.4
O=S(=O)(c1ccccc1)N1CCC(n2nnc3cc(F)ccc32)CC1	0.5	-20.7	1.2	45.5
Cc1cccc(C)c1N(CC(O)Cn1c2ccccc2c2ccccc21)S(C)(=O)=O (stereo not given)	0.2	72.3*	0.3	80.0*
COc1ccc(OC)c(NC(=O)C2CCC(CNc3c(N4CCC(C)CC4)c(=O)c3=O)CC2)c1 (stereo not given)	0.8	-26.8	1.3	24.7
CCOc1ncccc1C(=O)OCC(=O)c1cccs1	0.8	43.3	0.6	24.0
CNC(=O)C1CC(=O)N(Cc2ccc(OC)c(OC)c2)C(=Nc2ccc(OC)cc2)S1 (stereo not given)	0.6	40.7	0.6	37.9
CCOC(=O)C1=C(C)NC(C)=C(C(=O)OCC)C1c1ccc(O)cc1	0	97.9*	0	97.8*
COc1cc2cc(C(c3nnnn3C(C)(C)C)N3CCC(C)CC3)c(=O)[nH]c2cc1OC (stereo not given)	0.8	32.7	0.7	15.4
COc1ccc(OC)c(CNC(=O)C2CCN(S(=O)(=O)N3CCCC3)CC2)c1	1	-19.6	1.2	2.5
COc1ccc(C2C(C(C)=O)=C(O)C(=O)N2CCN(C)C)cc1OC (stereo not given)	1.1	-4.7	1	-13.1
CC1(C)Cc2c(C#N)c(N3CCCC3)nc(-c3ccco3)c2CO1	0.5	90.6*	0.1	50.6*
CCOC(=O)C1=C(C)NC(=O)NC1c1ccc(NC(C)=O)cc1 (stereo not given)	1.1	-12.3	1.1	-13.5
O=C(Nc1ccc(S(=O)(=O)Nc2cnc3ccccc3n2)cc1)c1ccc(Br)o1	1.2	2.1	1	-18.4
Cc1ccc(O)c(C2=NCCNC(C(F)(F)C(F)F)=C2)c1	0.7	34.2	0.7	33.2
SMILES	CYP2C19 activ	CYP2C9 inh	CYP2C9 activ	CYP2C19 inhib
COc1cccc(-c2cc(C(F)(F)F)nc(N3CCCCC3)n2)c1	1.1	10.6	0.9	-7.6
COc1ccc(N(CC(=O)Nc2cc(OC)ccc2OC)S(=O)(=O)c2c(C)nn(C)c2C)cc1	0.2	84.1*	0.2	75.8*
O=C(c1cc2nc(-c3ccco3)cc(C(F)(F)F)n2n1)N1CCN(c2ccc(F)cc2)CC1	0.2	63.8*	0.4	81.4*
CCCCCC(=O)Nc1ccccc1N1CCN(c2ccccc2)CC1	0.9	33.6	0.7	9.0
Cn1c(Cn2cnc3ccccc32)nnc1SCC(=O)CC(=O)Nc1ccccc1	0.7	69.7*	0.3	25.3
COc1ccccc1-n1nc(C(=O)O)c2ccccc2c1=O	1	-8.4	1.1	-3.3
Cc1ccnc2nc(C(=O)OCCOc3cccc(Br)c3)nn12	0.9	-2.0	1	8.8
CC(=O)N(/N=C/c1cccc(C)c1)c1nc(-c2ccc(Br)cc2)cs1	0.7	8.6	0.9	28.5
Cc1ccc(S(=O)(=O)N(C)CC(=O)Nc2cccc(C)n2)cc1	0.8	-25.4	1.3	23.1
COc1ccc(S(=O)(=O)Cc2ccc(C(=O)N3CCc4ccccc4C3)o2)cc1	0.1	53.2*	0.5	89.3*
CSC1=C(C#N)C(c2ccccc2C)C(C#N)=C(N)N1 (stereo not given)	0.1	99.2*	0	86.4*
Cc1sc2ncnc(OCC(=O)c3ccc(S(=O)(=O)N4CCCC4)cc3)c2c1C	0.3	68.7*	0.3	73.4*
CC(=Nc1ccccc1)Nc1ccccc1	0.2	-9.4	1.1	78.9*
O=C(NCc1ccccc1)N1CCC(c2nc3ccccc3[nH]2)CC1	1.1	9.7	0.9	-13.7
Cc1ccc(S(=O)(=O)N2Cc3ccccc3CC2C(=O)Nn2cnnc2)cc1 (stereo not given)	0.5	35.1	0.6	54.9*
N#Cc1ccc2ccn(CC(=O)NC3CCCCCC3)c2c1	0.4	27.4	0.7	58.1*
CC(=O)NC1=C(C#N)C(c2ccccc2)c2c(ccc3ccccc23)O1 (stereo not given)	0.1	95.4*	0	91.0*
O=C(c1cc2ccccc2oc1=O)N(Cc1ccc2c(c1)OCO2)Cc1ccco1	0	92.1*	0.1	96.5*
Cc1ccc(C2CC(C(F)(F)F)n3nc(C(=O)NCc4ccco4)cc3N2)cc1 (stereo not given)	0.6	5.4	0.9	36.3
CCn1c(-c2ccccc2Cl)nn(CC(=O)Nc2cc(Cl)ccc2Cl)c1=S	0.1	41.1	0.6	88.6*
CCC(=O)Nc1cccc(-c2nnc(SCC(=O)c3ccccc3)n2C)c1	0.6	9.6	0.9	40.7
CN1C(=O)CC(n2c(CO)nc3ccccc32)C1=O (stereo not given)	0.8	27.4	0.7	21.1
Cc1ccc(O)c(C2=NOC(O)(C(F)(F)C(F)F)C2)c1 (stereo not given)	0.2	52.9*	0.5	84.1*
COc1ccccc1CN(C)C(=O)c1ccc2c(c1)NC(=O)CS2	0.1	-94.4	1.9	92.7*
C=CCn1c(SCC(=O)NCc2ccc3c(c2)OCO3)nc2scc(-c3ccc(F)cc3)c2c1=O	1.1	0.3	1	-12.5
COc1ccc(C2CN=NC23CCCc2ccccc2C3=O)cc1 (stereo not given)	0.4	47.5	0.5	59.1*
COc1ccc(-c2ccc(SCC(=O)N3c4ccccc4CC3C)nn2)cc1OC (stereo not given)	0.8	29.6	0.7	18.6
Cc1c(NC(=O)C(Sc2ccccc2)c2ccccc2)cccc1[N+](=O)[O-] (stereo not given)	1	22.8	0.8	-1.1
CC(=O)NC(=O)NC1CSCC1OC(C)=O (stereo not given)	1.2	-24.8	1.2	-17.6
